Here are results for 50 sequences from PMC5892938, “SARNAclust: Semi-automatic detection of RNA protein binding motifs from immunoprecipitation data”.

Over roughly 11,000 sequences, “log2 fold change” has its median near 0.00022; the highest 2% begin near 0.34. Some of the results follow.

In this assay the target is GST-SBP-SLBP (stem-loop binding protein) (Homo sapiens, UniProt Q14493 1-270). The assay can be described thus: targeted RNA Bind-n-Seq; RBNS binding buffer: 25 mM Tris pH 7.5, 150 mM KCl, 3 mM MgCl2, 0.1% Tween, 0.5 mg/mL BSA, 1 mM DTT; 27 nM protein, 750 pM RNA pool; temperature not stated; high values mean tight binding. The note with it: protein: recombinant; tags: N-terminal GST and SBP (pGEX6P1-SBP); structured_RNA. The gist of the method: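 A designed RNA oligo pool, transcribed with T7, was present at 750 pM and incubated in RBNS binding buffer with 27 nM of GST-SBP-tagged protein that had been expressed in Rosetta(DE3) pLysS E. coli and purified with glutathione. After reverse transcription with a 10-nucleotide barcoded primer and PCR, the bound RNA was sequenced as 200-cycle paired-end reads on a MiSeq. Each sequence's binding signal is the DEseq binary-logarithm fold change in read counts, computed after joining reads with FLASH, aligning with HISAT2 and collapsing by barcode.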
For the sequence “GGUCACGUCUCAAUCAACUCAUUAGAGGGGGGGAAAACCCCUUUGCCCUCAUCUUCAACAGCUCGCAGUCAAG”, the binding signal came to 0.356 ± 0.431 log2 fold change. The same measure for “GGUCACGUCUCAAUCAACUCAUUAGAGGGGGGGAAAACCCCUUUGCCCUCACCUUCAACAGCUCGCAGUCAAG”: 0.303 ± 0.392 log2 fold change. The same measure for “GGUCACGUCUCAAUCAACUCAACAGAGGGGGGGAAAACCCCUUUACCCUCAUUUUCAACAGCUCGCAGUCAAG”: 0.422 ± 0.451 log2 fold change; for “GGUCACGUCUCAAUCAACUCCAUAGAGGGGGGGAAAACCCCUUUGCCCUCAUUUUCAACAGCUCGCAGUCAAG”: 0.381 ± 0.414 log2 fold change; for “GGUCACGUCUCAAUCAACUCCAUAGAGGGGGGGAAAACCCCUUUGCCCUCAAUUUCAACAGCUCGCAGUCAAG”: 0.426 ± 0.447 log2 fold change. The same measure for “GGUCACGUCUCAAUCAACUCCAUAGAGGGGGGGAAAACCCCUUUACCCUCAUUUUCAACAGCUCGCAGUCAAG”: 0.342 ± 0.445 log2 fold change; for “GGUCACGUCUCAAUCAACUCUUCAGAGGGGGGGAAAACCCCUUUGCCCUCAAUUUCAACAGCUCGCAGUCAAG”: 0.337 ± 0.433 log2 fold change; for “GGUCACGUCUCAAUCAACUCUCCAGAGGGGGGGAAAACCCCUUUGCCCUCCAUUUCAACAGCUCGCAGUCAAG”: 0.536 ± 0.422 log2 fold change. Regarding “GGUCACGUCUCAAUCAACUCCUACGAGGGGGGGAAAACCCCUUUACCCUCAUCAUCAACAGCUCGCAGUCAAG”, the binding signal was 0.348 ± 0.402 log2 fold change. In the case of “GGUCACGUCUCAAUCAACUCCUACGAGGGGGGGAAAACCCCUUUACCCUCAAAUUCAACAGCUCGCAGUCAAG” it was 0.442 ± 0.411 log2 fold change; in that of “GGUCACGUCUCAAUCAACUCACACGAGGGGGGGAAAACCCCUUUACCCUCAUCCUCAACAGCUCGCAGUCAAG”, 0.453 ± 0.432 log2 fold change; in that of “GGUCACGUCUCAAUCAACUCCUACGAGGGGGGGAAAACCCCUUUACCCUCAACCUCAACAGCUCGCAGUCAAG”, 0.619 ± 0.434 log2 fold change. In the case of “GGUCACGUCUCAAUCAACUCCUACGAGGGGGGGAAAACCCCUUUACCCUCAUAAUCAACAGCUCGCAGUCAAG” it was 0.382 ± 0.421 log2 fold change; in that of “GGUCACGUCUCAAUCAACUCAAUUCCAGGAGUUUCCUCCUGCAUUUUCAACAGCUCGCAGUCAAG”, 0.321 ± 0.19 log2 fold change; in that of “GGUCACGUCUCAAUCAACUCAAUCUCAGGAGUUUACUCCUGCAAAGUCAACAGCUCGCAGUCAAG”, 0.321 ± 0.217 log2 fold change. In the case of “GGUCACGUCUCAAUCAACUCAUUCCCAGGAGUUUACUCCUGUAAUUUCAACAGCUCGCAGUCAAG”, the binding signal was determined as 0.331 ± 0.233 log2 fold change. In the case of “GGUCACGUCUCAAUCAACUCAGGUCCAGGAGUUUACUCCUGCAAUUUCAACAGCUCGCAGUCAAG”, the binding signal came to 0.516 ± 0.297 log2 fold change. In the case of “GGUCACGUCUCAAUCAACUCAACUCCAGGAGUUUACUCCUGUAAUCUCAACAGCUCGCAGUCAAG” it was 0.456 ± 0.227 log2 fold change; in that of “GGUCACGUCUCAAUCAACUCUAGUCCAGGAGUUUACUCCUGUUUAUUCAACAGCUCGCAGUCAAG”, 0.313 ± 0.255 log2 fold change; in that of “GGUCACGUCUCAAUCAACUCAUGUCCAGGAGUUUACUCCUGCAAUCUCAACAGCUCGCAGUCAAG”, 0.371 ± 0.281 log2 fold change. The same measure for “GGUCACGUCUCAAUCAACUCUUCCCCAGGAGUUUACUCCUGCAUUUUCAACAGCUCGCAGUCAAG”: 0.302 ± 0.227 log2 fold change; for “GGUCACGUCUCAAUCAACUCAGGUCCAGGAGUUUACUCCUGCAAAUUCAACAGCUCGCAGUCAAG”: 0.356 ± 0.313 log2 fold change; for “GGUCACGUCUCAAUCAACUCAUCUCCAGGAGUUUCCUCCUGCAUACUCAACAGCUCGCAGUCAAG”: 0.323 ± 0.222 log2 fold change. With “GGUCACGUCUCAAUCAACUCAUCUUCAGGAGUUUGCUCCUGCAAUCUCAACAGCUCGCAGUCAAG”, the binding signal came out at 0.328 ± 0.197 log2 fold change. In the case of “GGUCACGUCUCAAUCAACUCAUCGCCAGGAGUUUACUCCUGCUAAUUCAACAGCUCGCAGUCAAG” it was 0.301 ± 0.286 log2 fold change. In the case of “GGUCACGUCUCAAUCAACUCAAUCCCAGGAGUUUUCUCCUGCAAUGUCAACAGCUCGCAGUCAAG” it was 0.317 ± 0.214 log2 fold change. The same measure for “GGUCACGUCUCAAUCAACUCAAGUCCAGGAGUUUUCUCCUGCAAAGUCAACAGCUCGCAGUCAAG”: 0.447 ± 0.258 log2 fold change. For the sequence “GGUCACGUCUCAAUCAACUCUUCUCCCAGGGAAAGCCCUGGCAAUUUCAACAGCUCGCAGUCAAG”, the binding signal is 0.428 ± 0.307 log2 fold change.

Consider “GGUCACGUCUCAAUCAACUCUUCUCCCAGGGAAACCCCUGGUUAUUUCAACAGCUCGCAGUCAAG”, for which the binding signal turned out to be 0.372 ± 0.273 log2 fold change.

On to “GGUCACGUCUCAAUCAACUCUUCGCCCAGGGAAAGCCCUGGUUAUUUCAACAGCUCGCAGUCAAG”, for which the binding signal was 0.464 ± 0.319 log2 fold change. The same measure for “GGUCACGUCUCAAUCAACUCUUCUCCCAGGGAAAGCCCUGGUUAACUCAACAGCUCGCAGUCAAG”: 0.335 ± 0.269 log2 fold change; for “GGUCACGUCUCAAUCAACUCAAUCUCCAGGGAAAACCCUGGCAAUGUCAACAGCUCGCAGUCAAG”: 0.578 ± 0.314 log2 fold change; for “GGUCACGUCUCAAUCAACUCUAUCUCCAGGGAAAUCCCUGGUAAACUCAACAGCUCGCAGUCAAG”: 0.306 ± 0.25 log2 fold change.

Turning to “GGUCACGUCUCAAUCAACUCAAUCUCCAGGGAAAGCCCUGGCAAUGUCAACAGCUCGCAGUCAAG”, the binding signal was found to be 0.309 ± 0.299 log2 fold change. The same measure for “GGUCACGUCUCAAUCAACUCAGUCUCCAGGGAAAUCCCUGGCAAUCUCAACAGCUCGCAGUCAAG”: 0.4 ± 0.338 log2 fold change; for “GGUCACGUCUCAAUCAACUCAGUCUCCAGGGAAAUCCCUGGUAUUUUCAACAGCUCGCAGUCAAG”: 0.347 ± 0.308 log2 fold change; for “GGUCACGUCUCAAUCAACUCUAUCUCCAGGGAAAUCCCUGGCAAUGUCAACAGCUCGCAGUCAAG”: 0.418 ± 0.298 log2 fold change. The same measure for “GGUCACGUCUCAAUCAACUCUUUCUCCAGGGAAAUCCCUGGCUAUCUCAACAGCUCGCAGUCAAG”: 0.375 ± 0.236 log2 fold change; for “GGUCACGUCUCAAUCAACUCAUUUUCCAGGGAAACCCCUGGCUAAUUCAACAGCUCGCAGUCAAG”: 0.348 ± 0.267 log2 fold change; for “GGUCACGUCUCAAUCAACUCAUCUUCCAGGGAAAACCCUGGCUAAUUCAACAGCUCGCAGUCAAG”: 0.36 ± 0.265 log2 fold change. In the case of “GGUCACGUCUCAAUCAACUCAUUCCCCAGGGAAACCCCUGGCUAACUCAACAGCUCGCAGUCAAG” it was 0.341 ± 0.323 log2 fold change; in that of “GGUCACGUCUCAAUCAACUCAUUCGCCAGGGAAACCCCUGGGUAUUUCAACAGCUCGCAGUCAAG”, 0.329 ± 0.31 log2 fold change; in that of “GGUCACGUCUCAAUCAACUCUUCCCCCAGGGAAACCCCUGGCUAAUUCAACAGCUCGCAGUCAAG”, 0.313 ± 0.254 log2 fold change. Regarding “GGUCACGUCUCAAUCAACUCAUACGAGGGGGGGAAAACCCCUUUACCCUCAAACUCAACAGCUCGCAGUCAAG”, the binding signal was 0.382 ± 0.399 log2 fold change. In the case of “GGUCACGUCUCAAUCAACUCAUACGAGGGGGGGAAAACCCCUUUACCCUCAAAUUCAACAGCUCGCAGUCAAG” it was 0.598 ± 0.45 log2 fold change. The same measure for “GGUCACGUCUCAAUCAACUCAUACGAGGGGGGGAAAACCCCUUUACCCUCAAUAUCAACAGCUCGCAGUCAAG”: 0.313 ± 0.436 log2 fold change; for “GGUCACGUCUCAAUCAACUCAUAAGAGGGGGGGAAAACCCCUUUACCCUCACACUCAACAGCUCGCAGUCAAG”: 0.455 ± 0.444 log2 fold change; for “GGUCACGUCUCAAUCAACUCACAAGAGGGGGGGAAAACCCCUUUACCCUCGUCCUCAACAGCUCGCAGUCAAG”: 0.385 ± 0.429 log2 fold change. In the case of “GGUCACGUCUCAAUCAACUCGCAAGAGGGGGGGAAAACCCCUUUACCCUCACAAUCAACAGCUCGCAGUCAAG” it was 0.536 ± 0.414 log2 fold change. In the case of “GGUCACGUCUCAAUCAACUCACAAGAGGGGGGGAAAACCCCUUUACCCUCACUCUCAACAGCUCGCAGUCAAG”, the binding signal came to 0.304 ± 0.385 log2 fold change.
